Assay results taken from the supplement of paper PMC10338343.
± gives the standard deviation.

test system: MILI (PIWIL2) piRISC loaded with L1MC piRNA (26 nt); assay: pre-steady-state target cleavage rate (min^-1); guide: L1MC piRNA 5'p-UAACUAAAUACUAUGCAAGCUGUAGG; MIWI and MILI are mouse PIWI proteins and EfPiwi is from a freshwater sponge; tags in brackets are library labels; higher = faster piRNA-guided slicing of the target; conditions: auxiliary factor: none (no GTSF1)
Summary of the method: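 A transcribed, DNA-blocked target RNA library (0.1 nM) and 1 nM active affinity-purified piRISC bearing one synthetic guide were incubated in HEPES–potassium acetate buffer at 33 °C for 0–8 or 0–960 min, either with or without 500 nM GTSF1 partner protein. Uncleaved targets were sequenced, normalised to depth and to weakly complementary targets, and pooled over three trials, with k3 capped at 0.0001 min^-1. The pre-steady-state cleavage rate was derived with a burst-and-steady-state fit.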

Sequence | pre-steady-state target cleavage rate
UCCUGGUACAGCUUGCCAUAGUAUUUAGUUA | 0.00532 ± 0.0033
UCCUCCAACAGCUUGCAUAGUAUAUAGUUA | 0.0056 ± 0.0022
UCCUGGUACGAGCUUGCAUAGUAUUUAGUUA | 0.0102 ± 0.0039
UCCUGGAACAGCUUGCAUUGUAUUUAGUUA | 0.00894 ± 0.0026
UCCUGGAACAGCUUCCAAAGUAUUUAGUUA | 0.00525 ± 0.0018
UCCUGGAACAGCAUGGAUAGUAUUUAGUUA | 0.00742 ± 0.0028
UCCUGGAUGAGCUUGCAUUGUAAUUAGUUA | 0.0035 ± 0.0031
UCCUGGAUCAGCUUGCAUAGUAUUAUGUUA | 0.00357 ± 0.0028
UCCUGGAUGAGCUUGCAUAGUACUUUAGUUA | 0.00632 ± 0.0026
UCCUGCUACAGCUUGCAUAGUGAUUUAGUUA | 0.00369 ± 0.0028
UCCUCCUACUGCUUGCUUAGUAUUUAGUUA | 0.00718 ± 0.0021
UCCUCCUAUAGCUUGCAUAGUAUUUAGUUA | 0.00658 ± 0.0019
UCCUCCUACUCGUUGCAUAGUAUUUAGUUA | 0.00864 ± 0.002
UCCUGGUACAGCUUGCAUAGUAUUAUGUUA | 0.00435 ± 0.0031
UCCUGGAUCAGCAUGCAUAGUUUUUAGUUA | 0.00668 ± 0.0023
UCCUCCUACAGCAUGCAUAGUAUUUAGUUA | 0.0117 ± 0.0029
UCCUGGAUGAGCUUACAUAGUAUUUAGUUA | 0.00591 ± 0.0023
UCCUGGAACACCUUGCAAAGUAUUUAGUUA | 0.0069 ± 0.0021
UCCUGGAUCAGCUUGCACAGUAUUUAGUUA | 0.0116 ± 0.003
UCCUGCUAGAGCAUGCAUAGUAUUUAGUUA | 0.00708 ± 0.0024
UCCUGGAACAGCUUCCUUAGUAUUUAGUUA | 0.00562 ± 0.002
UCCUGGAUGAGCUUGCAUAGUAUUUAGUUA [g2:g21:cont:t1A] | 0.0101 ± 0.0024
UCCUCCUACAGCUUGCAUAGUAUUUACGUUA | 0.00757 ± 0.0026
UCCUGGUACAGCUUGACAUAGUAUUUAGUUA | 0.00764 ± 0.0035
